Source: PubChem BioAssay
In the library only some 3.8% were active in any assay of this set; here they are far more common.
Jurkat NFkB inh: inhibitors of the PMA/ionomycin-induced NF-kB reporter in Jurkat cells; 0.53% of 330,000 active; AID 435003; inhibition, % at 4 µM; PMA/ionomycin-induced NF-kB luciferase reporter, luminescence; in the data active = inhibition above about 50%
697 NFkB inh: lowers PMA/ionomycin-induced NF-kB signal in 697 B cells; 697 B-cell NF-kB luciferase reporter, 16 h; inhibition, % at 4 µM; 0.33% of 330,000 active; in the data active = inhibition above about 35%
Beta cell apopt: blocks beta cell apoptosis | INS-1E cytokine-induced death, ATP luminescence, 48 h; percent of positive-control rescue, neutral wells zero | protection from apoptosis, % (test concentration not listed) | 0.8% of 300,000 active | AID 435005;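 active = Every replicate reaches about 75%, or at least half do and their mean reaches it too, limit read from the data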;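 note: higher means more ATP so stronger rescue from cytokine killing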
NTR1 ag: agonists of human neurotensin receptor NTR1; 0.17% of 330,000 active; AID 493036; NTR1-U2OS beta-arrestin-GFP spot imaging, agonist mode; activation, % at 20 µM; P30989;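 active = activation at or above 40% of the spot to cytoplasm intensity ratio, with at least 20 cells analyzed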
Target sequence (P30989 whole entry, looked up): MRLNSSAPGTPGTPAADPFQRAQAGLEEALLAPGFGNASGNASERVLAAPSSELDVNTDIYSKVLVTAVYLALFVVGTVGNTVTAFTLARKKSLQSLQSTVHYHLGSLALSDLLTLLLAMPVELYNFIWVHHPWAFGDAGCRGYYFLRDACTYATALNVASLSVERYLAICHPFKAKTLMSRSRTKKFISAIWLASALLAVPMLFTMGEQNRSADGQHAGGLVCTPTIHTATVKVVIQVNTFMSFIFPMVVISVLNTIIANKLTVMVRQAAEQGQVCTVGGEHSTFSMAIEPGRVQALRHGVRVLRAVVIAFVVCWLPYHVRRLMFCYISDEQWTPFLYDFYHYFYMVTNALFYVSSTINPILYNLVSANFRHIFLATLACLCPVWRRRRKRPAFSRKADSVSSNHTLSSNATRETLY
A1 inh: inhibitors of the anti-apoptotic protein A1, read as caspase activation; MEF A1-2A-BIM cells, Caspase-Glo 3/7 luminescence, 3 h; percent of clofoctol response, vehicle zero; caspase activation, % (test concentration not listed); 0.066% of 330,000 active; AID 2462;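 active = over half of replicate activation scores above 10%, or exactly half above 10 with the replicate mean above 10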
Mdm2-MdmX inh: disrupts the human Mdm2-MdmX interaction | O15151+Q00987 | SaOS-2 split-luciferase Mdm2/MdmX complementation, luminescence | inhibition, % at 8 µM | 3% of 330,000 active | AID 485346;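 active = inhibition of at least 50% at 8 µM in the primary screen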
697 NFkB conf: inhibitors of the PMA/ionomycin-induced NF-kB reporter in 697 B cells, retest. inhibition, % at 4 µM. 697 B-cell NF-kB luciferase, 16 h. AID 449746. shares compounds with 697 NFkB inh. 35% of 2,000 active; in the data active = inhibition mostly above about 28%, no sharp cut-off; inactive = mostly below about 22%
Mdm2 MdmX conf: human Mdm2/MdmX binding inhibition, confirmed; shares compounds with Mdm2-MdmX inh; AID 489028; 55% of 10,000 active; inhibition, % at 8 µM; luminescent assay; in the data active = inhibition above about 40%
Full FLuc ctr: full-length luciferase inhibition in Mdm2/MdmX counter-screen; shares compounds with Mdm2-MdmX inh; SaOS-2 full-length luciferase counterscreen, luminescence; inhibition, % at 8 µM; 77% of 6,200 active; AID 504607;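 active = mean inhibition at 8 µM reaching about 37%, which flags the compound as non-specific, limit read from the data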;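 note: p53-null SaOS-2 cells with luciferase driven by a doxycycline-inducible promoter; compound on cells about two nights before reading with doxycycline added after day one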
Each line names hits and unclear results; the compound was inactive in the other large screens (follow-up assays come after a bar, where shown).

COc1ccc(N=Nc2ccc3ccccc3c2)c(O)c1	none | 697 NFkB conf inactive
CCOC(=O)N1CCN(C(=O)c2ccc(Cn3c(=S)[nH]c4cc(OCC)c(OCC)cc4c3=O)cc2)CC1	697 NFkB inh 37, Mdm2-MdmX inh 54 | 697 NFkB conf inactive | Mdm2 MdmX conf inactive
Cn1c(=O)n(C)c2cc(/C=C3/NC(=O)N(Cc4ccccc4)C3=O)ccc21	697 NFkB inh 47, Mdm2-MdmX inh 51 | 697 NFkB conf 27 | Mdm2 MdmX conf inactive | Full FLuc ctr 88
CCCN1C(=O)c2ccccc2NC1c1ccc(OC)cc1O (centres undefined)	Mdm2-MdmX inh 64 | 697 NFkB conf inactive | Mdm2 MdmX conf 54 | Full FLuc ctr 72
COc1ccc(/C=C/c2ccccc2)cc1[C@H]1[C@H]2C=CC[C@@H](C)[C@@H]2C(=O)N1Cc1ccccc1	697 NFkB inh 65 | 697 NFkB conf 32 | Mdm2 MdmX conf inactive
CS(=O)(=O)c1ccc2nc(NC(=O)c3ccco3)sc2c1	none
CCc1nc(N=Nc2c(O)[nH]c3ccccc23)c2c3c(sc2n1)CCC3	697 NFkB inh 37, A1 inh 8.9, Mdm2-MdmX inh 87 | 697 NFkB conf inactive | Mdm2 MdmX conf inactive
COc1ccc(-c2cc(C(=O)N(C)CC(=O)Nc3ccccc3Br)c3ccccc3n2)cc1OC	697 NFkB inh 44, Mdm2-MdmX inh 56 | 697 NFkB conf inactive | Mdm2 MdmX conf 49 | Full FLuc ctr 80
CCc1c(C(=O)NC2CCCc3ccccc32)[nH]c(C)c1C(C)=O (centres undefined)	Mdm2-MdmX inh 85 | 697 NFkB conf inactive | Mdm2 MdmX conf 65 | Full FLuc ctr 52
COc1cc([N+](=O)[O-])ccc1NC(=S)Nn1cnnc1	none
COC(=O)c1ccc(-c2nc3cc(Cl)c(N)cc3s2)cc1	none | 697 NFkB conf inactive
C[C@H](NC(=O)C1CC(=O)N(c2ccc3c(c2)OCCO3)C1)C(=O)N1CCCCC1 (some centres undefined)	none
COc1ccc(-c2ccc(C(C)=O)cc2)cc1[C@H]1[C@H]2C=CC[C@@H](C)[C@@H]2C(=O)N1Cc1ccccc1	697 NFkB inh 48, Mdm2-MdmX inh 58 | 697 NFkB conf 49 | Mdm2 MdmX conf inactive
Cc1sc2ncnc(N3CCC(C(=O)Nc4nc(-c5ccc(F)cc5)cs4)CC3)c2c1C	Mdm2-MdmX inh 94 (no result: Beta cell apopt) | 697 NFkB conf inactive | Mdm2 MdmX conf 90 | Full FLuc ctr 60
CCCc1c(NC(=O)Nc2ccc(Cl)cc2Cl)cnn1-c1ccccc1	Mdm2-MdmX inh 86 (no result: Beta cell apopt) | 697 NFkB conf inactive | Mdm2 MdmX conf 75 | Full FLuc ctr 43
Cc1ccc([N+](=O)[O-])cc1N(CC(=O)NC1CCCC1)S(C)(=O)=O	none
O=C(COc1ccccc1F)Nc1ccc2c(c1)CCC2	none
CCN(C[C@H]1N[C@@](Cc2ccccc2)(C(=O)OC)[C@H]2C(=O)N(C)C(=O)[C@@H]12)C(=O)C1CCCCC1	none (no result: Beta cell apopt, A1 inh)
O=C(Nc1ccccc1C(=O)NCCCN1CCOCC1)c1cccc([N+](=O)[O-])c1	none
O=C(Nc1ccccc1O)c1ccc(NC(=O)C2CC2)cc1	none | 697 NFkB conf inactive
O=C(Nc1ccc2c(c1)CCCN2C(=O)c1ccccc1)c1ccccc1Br	Mdm2-MdmX inh 79 | 697 NFkB conf inactive | Mdm2 MdmX conf 46 | Full FLuc ctr 77
COc1ccc(OC)c(NC(=O)c2nc(S(=O)(=O)Cc3ccccc3)ncc2Cl)c1	Beta cell apopt 80, Mdm2-MdmX inh 100 | 697 NFkB conf inactive | Mdm2 MdmX conf 93 | Full FLuc ctr 51
CCCCc1nc(C(N)=O)c2[nH]c(=O)n(-c3ccc(OCC)cc3)c2n1	none
CCCCSc1nnc2c(n1)[nH]c1ccccc12	none | 697 NFkB conf inactive
Cc1ccc(C(=O)NNC(=O)c2n[nH]c(=O)c3ccccc23)cc1C	none
Fc1ccc(C2=Nn3c(nnc3-c3n[nH]c4c3CCC4)SC2)cc1	697 NFkB inh 44, Mdm2-MdmX inh 76 | 697 NFkB conf 53 | Mdm2 MdmX conf 44 | Full FLuc ctr 82
O=C(NC1CCCc2c1cnn2-c1ccccc1F)c1ccccn1 (centres undefined)	Mdm2-MdmX inh 86 | 697 NFkB conf inactive | Mdm2 MdmX conf 72 | Full FLuc ctr inactive
COc1ccc(OC)c(C2CC(=O)Nc3cc(OC)c(OC)c(OC)c32)c1 (centres undefined)	697 NFkB inh 35, Mdm2-MdmX inh 56 | 697 NFkB conf 43 | Mdm2 MdmX conf inactive
CC(=O)N1c2ccc(S(=O)(=O)NCC3CCC(C(=O)N4CC(C)CC(C)C4)CC3)cc2CC1C (centres undefined)	none (no result: Beta cell apopt)
O=C(O)c1ccccc1C(=O)Nn1cnnc1	none
O=C(O)c1nn(CCOc2c(Cl)cccc2Cl)c(=O)c2ccccc12	Mdm2-MdmX inh 69 | 697 NFkB conf inactive | Mdm2 MdmX conf 54 | Full FLuc ctr 44
Cn1c(=NC(=O)CCl)sc2ccccc21	697 NFkB inh 88, Mdm2-MdmX inh 98 | 697 NFkB conf 79 | Mdm2 MdmX conf 97 | Full FLuc ctr inactive
CC(=O)/C(C#N)=C1\NC(=O)C(Cc2ccccc2)S1 (centres undefined)	none | 697 NFkB conf inactive
CCOC(=O)/C(C#N)=C\c1cc(C)n(-c2ccccc2)c1C	Mdm2-MdmX inh 56 | 697 NFkB conf inactive | Mdm2 MdmX conf 79 | Full FLuc ctr 155
CCOC(=O)N1CCN(C(=O)COC(=O)c2cc(C)ccc2C)CC1	none
NC(=O)CCS(=O)(=O)c1ccc(Cl)cc1	none
CC(C(=O)N1CCc2ccccc21)N(C)CC(=O)Nc1cccc(F)c1 (centres undefined)	none
CCOC(=O)/C=C(\C)Sc1cc(=O)oc2ccccc12	697 NFkB inh 36, Mdm2-MdmX inh 55 | 697 NFkB conf 28 | Mdm2 MdmX conf inactive
CCOc1ccc(CC(=O)N/N=C(\C)c2cccnc2)cc1	none
CCN(CC)S(=O)(=O)c1ccc(C2=NOC3(C2)N(C)c2ccccc2C3(C)C)cc1 (centres undefined)	Mdm2-MdmX inh 72 | 697 NFkB conf inactive | Mdm2 MdmX conf 69 | Full FLuc ctr 79
CN1c2ccccc2C(C)(C)C12CC(c1ccc(S(=O)(=O)N3CCCCC3)cc1)=NO2 (centres undefined)	Mdm2-MdmX inh 65 | 697 NFkB conf inactive | Mdm2 MdmX conf 74 | Full FLuc ctr 74
CCOC(=O)C1=C(NC(=S)NC(=O)c2ccccc2)c2ccccc2CC1C(C)C (centres undefined)	Mdm2-MdmX inh 96 | 697 NFkB conf inactive | Mdm2 MdmX conf inactive
